Source: PubChem BioAssay AID1508600 (Functional Genomics Laboratory (NCATS/FGL), 2020)
Hit rate of the full screen: of about 53,000 sequences, about 3,700 (7%) were called active. This is one part of a sample in which actives are shown more often than they occur. Values without a mark were called inactive.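 Rule for the calls: active = gene knockdowns whose robust z-score for IL-1 alpha signal is at least 2 or at most -2, so actives lie on both sides; inactive = the rest.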

Assay: Components of the Cytosolic LPS Sensing Pathway: Gene Identification via Genome-wide siRNA Screen;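 note: robust z of the log signal after scaling to non-targeting control siRNA wells of the plate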
Conditions: RAW264.7 macrophages, IL-1a HTRF, actives lie on both sides, screened at 100 nM (by protocol), cells primed 5 h with Pam3CSK4 first
Procedure, shortened: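 Supernatant IL-1a by HTRF from RAW264.7 cells primed with Pam3CSK4 (5 hours) and transfected with LipidA (24 hour) after 48h siRNA knockdown at 100 nM; cell viability checked with CellTiter-Glo.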

Row | Sequence | z-score
1 | GGAGGUGUGGCAUCUGGAUTT against Gsn | 1.19
2 | GUUCUUUUUCUUCGGUUCCTT against Olfr1020 | 0.769
3 | GGCUUCUACCUUCGAGACUTT against Carns1 | -2.3 (active)
4 | CCUUCAGACUGUCAACAAUTT against Chrm2 | -0.386
5 | CGUGGAACAUAAGAAUGGATT against Gapdhs | 0.269
6 | GGCUAAUCACCAAUUUCUUTT against Derl2 | -1.19
7 | CCGUUGGAGUCCAACCUAUTT against Ube2a | 2.2 (active)
8 | GGAUCUACAUUGCUAAAGUTT against Dbil5 | 0.0731
9 | GGUCAUUCUCCAAGAACUATT against Ugp2 | -0.844
10 | CCGCGUGUGCUCCUUUUUGTT against Zcchc3 | -0.627
11 | GGUGAAGUUACAGUCAAAUTT against Nolc1 | 2.54 (active)
12 | GCAUAUAACCGAGUUGAUUTT against Cdcp1 | 0.183
13 | GGAUGGAGAAGUUUACUACTT against Yap1 | 0.714
14 | GUUGUGCAAUCAACAAGGUTT against Fam98c | 2.05 (active)
15 | CGGUAAUCUUAUGACAACUTT against Gpc6 | 1.06
16 | GUGGAAGACUUCACCGGACTT against Arxes1 | 2.01 (active)
17 | GGAUAAUGGAGCAAAUUGCTT against Slc22a1 | -0.522
18 | GGGUCCAAAAGAAAAGUGUTT against Zc2hc1c | 0.784
19 | CGGGAACAUAUCAGACUAATT against Mcm3ap | -0.844
20 | GGACUAUAUGAGAUAAACUTT against Pask | 0.371
21 | AACACUGGGUACAUCUACATT against H2-Q7 | 1.75
22 | CUGAUCCUUCAAUUAACAUTT against Olfr202 | 0.0318
23 | GGUAAAGCAGUACCUUUCUTT against Mitf | 2.53 (active)
24 | GGUUCAAUUCACAGAGCGCTT against Mrpl21 | 1.37
25 | GGAAUUCCCAUUGGAAGAATT against Vmn1r232 | 0.0956
26 | GGAAGUAGGCAGCAUCAUCTT against Pcbp1 | 1.13
27 | GGAGGAUGAGAUGAUGCCATT against Sez6l2 | -2.19 (active)
28 | UCAUUAGUAUCCUCCGUAUTT against Olfr919 | 0.27
29 | GUCCUAAAACGAGUGAGAGTT against Trib3 | -0.793
30 | GCCAAGGGUUUGAAAGCCATT against Tpm1 | -0.949
